From PubChem BioAssay (NCI)
Compounds without any hit were thinned out: in the full panel of roughly 79,000, 15% have a hit. Calls of active or inactive are those of the source. Rule as the data show it: active = growth inhibition above about 70%; inactive = the rest.

How the values were obtained:
[1] = NCI Yeast Anticancer Drug Screen. Data for the rad52 strain (AID 147);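 also: 0% = growth of vehicle-treated control cultures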; settings: S. cerevisiae rad52 mutant growth inhibition, stronger effect = higher value
Outline: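 Inhibition of yeast growth, referenced to vehicle controls, was the measured output for a strain with defective DNA damage repair.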

[2] = NCI Yeast Anticancer Drug Screen. Data for the wt1 strain (AID 149);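 also: 0% = growth of vehicle-treated wt1 cultures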; settings: S. cerevisiae wt1 strain (SPY 50644) growth inhibition, stronger effect = higher value
Outline: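 Growth inhibition read against vehicle controls after compound exposure of the wt1 yeast strain.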

[3] = NCI Yeast Anticancer Drug Screen. Data for the rad50EPP+ strain (AID 151);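 also: 0% = growth of vehicle-treated control cultures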; settings: S. cerevisiae rad50 mutant strain, stronger effect = higher value
Outline: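 Genetically defined yeast (rad50EPP+, DNA damage repair alteration) is grown with compound, and inhibition of growth is expressed relative to vehicle-treated controls.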

[4] = NCI Yeast Anticancer Drug Screen. Data for the mgt1 strain (AID 153); settings: S. cerevisiae mgt1 mutant growth inhibition, stronger effect = higher value
Outline: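 In the mgt1 strain, test compounds were added and growth inhibition was determined relative to vehicle-treated controls.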

[5] = NCI Yeast Anticancer Drug Screen. Data for the rad50 strain (AID 155);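 also: 0% = growth of vehicle-only cultures of the same strain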; settings: S. cerevisiae rad50 strain growth inhibition, stronger effect = higher value
Outline: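 Readout: growth inhibition relative to vehicle-treated cultures. Compound exposure was carried out in a genetically defined yeast strain deficient in DNA damage repair.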

[6] = NCI Yeast Anticancer Drug Screen. Data for the mec2-1 strain (AID 157); settings: S. cerevisiae mec2-1 strain, stronger effect = higher value
Outline: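 Each compound was tested on mec2-1 yeast, a strain altered in DNA damage repair or cell cycle control. Growth inhibition is reported relative to vehicle.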

[7] = NCI Yeast Anticancer Drug Screen. Data for the sgs1 mgt1 strain (AID 161);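 also: 0% = growth of cultures given vehicle only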; settings: S. cerevisiae sgs1 mgt1 strain, stronger effect = higher value
Outline: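 Genetically altered yeast, compound exposure, growth inhibition relative to vehicle.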

[8] = NCI Yeast Anticancer Drug Screen. Data for the CLN2oe strain (AID 163);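 also: 0% = growth of vehicle-only control cultures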; settings: S. cerevisiae CLN2oe strain, stronger effect = higher value
Outline: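 First, the altered yeast strain was treated with each compound; second, its growth was measured; finally, inhibition was derived by comparison with vehicle controls.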

[9] = NCI Yeast Anticancer Drug Screen. Data for the cln2 rad14 strain (AID 165);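 also: 0% = growth equal to vehicle treated cultures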; settings: S. cerevisiae cln2 rad14 strain, stronger effect = higher value
Outline: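 Test compounds were added to cln2 rad14 yeast cultures; inhibition of growth was then determined by comparison with vehicle treatment.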

[10] = NCI Yeast Anticancer Drug Screen. Data for the bub3 strain (AID 167); settings: S. cerevisiae bub3 mutant strain, stronger effect = higher value
Outline: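 Readout: yeast growth inhibition, expressed relative to vehicle-only wells. The test organism is a mutant strain from a panel with lesions in DNA repair or checkpoint genes.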

[11] = NCI Yeast Anticancer Drug Screen. Data for the wt2 strain (AID 169);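 also: 0% = growth of vehicle-treated yeast cultures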; settings: S. cerevisiae wt2 strain growth inhibition, stronger effect = higher value
Outline: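 The panel's yeast strains carry defined changes in DNA repair or cell cycle genes. Each strain is grown with compound, and growth loss is scored relative to vehicle.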

[12] = NCI Yeast Anticancer Drug Screen. Data for the mlh1 strain (AID 171);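 also: 0% = growth of vehicle-treated control cultures of the same strain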; settings: S. cerevisiae mlh1 strain growth inhibition, stronger effect = higher value
Outline: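 Inhibition values reflect reduced yeast growth in the presence of compound, referenced to vehicle controls, using a strain chosen for its alteration in DNA repair or cell cycle control.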

[13] = NCI Yeast Anticancer Drug Screen. Data for the mlh1 rad18 strain (AID 175); settings: S. cerevisiae mlh1 rad18 strain growth inhibition, stronger effect = higher value
Outline: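 Inhibition values reflect reduced growth of mutant yeast versus vehicle-treated controls following compound exposure; the mutations affect DNA damage repair.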

[14] = NCI Yeast Anticancer Drug Screen. Data for the rad18 strain (AID 177); settings: S. cerevisiae rad18 mutant growth inhibition, stronger effect = higher value
Outline: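 Steps: expose repair-mutant yeast to compound; measure growth; express as inhibition relative to vehicle control.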

[15] = NCI Yeast Anticancer Drug Screen. Data for the rad14 strain (AID 159);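 also: 0% = growth of vehicle-treated control cultures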; settings: S. cerevisiae rad14 strain growth inhibition, stronger effect = higher value
Outline: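 Growth inhibition vs vehicle controls; genetically altered yeast strain (DNA damage repair defect) treated with test compounds.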

[16] = NCI Yeast Anticancer Drug Screen. Data for the sgs1 strain (AID 173);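 also: 0% = growth of vehicle-only control cultures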; settings: S. cerevisiae sgs1 mutant, stronger effect = higher value
Outline: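 Vehicle-treated cultures served as reference for growth inhibition of a yeast strain altered in DNA damage repair or cell cycle control after compound exposure.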

[17] = at 5.0 µM (retest, dose inferred, filed as 0.5)
[18] = at 50.0 µM (retest, dose inferred, filed as 5.0)

Measured: growth inhibition

O=[N+]([O-])/C=C/c1cc(Cl)c(/C=C/[N+](=O)[O-])cc1Cl
inactive: [1]; at 1.2 µM 35% | [1]; at 3.7 µM 55% | [2]; at 1.2 µM 25% | [2]; at 3.7 µM 32% | [2]; at 11.0 µM 43% | [2]; at 33.0 µM 42% | [2]; at 100.0 µM 37% | [3]; at 1.2 µM 13% | [3]; at 3.7 µM 19% | [3]; at 11.0 µM 35% | [3]; at 33.0 µM 66% | [4]; at 1.2 µM 36% | [4]; at 3.7 µM 48% | [4]; at 11.0 µM 68% | [5]; at 1.2 µM 33% | [5]; at 3.7 µM 55% | [5]; [17] 3% | [5]; [18] 53% | [6]; at 1.2 µM 39% | [6]; at 3.7 µM 59% | [6]; [17] 18% | [6]; at 11.0 µM 65% | [6]; [18] 56% | [7]; [17] 23% | [8]; at 1.2 µM 22% | [8]; at 3.7 µM 32% | [8]; at 11.0 µM 49% | [8]; at 33.0 µM 69% | [9]; [17] 22% | [9]; [18] 60% | [9]; at 50.0 µM 62.1% | [10]; at 1.2 µM 28% | [10]; at 3.7 µM 37% | [10]; [17] 43% | [11]; at 1.2 µM 8% | [11]; at 3.7 µM 34% | [11]; at 11.0 µM 68% | [11]; at 100.0 µM 69% | [12]; at 1.2 µM 36% | [12]; at 3.7 µM 48% | [12]; at 11.0 µM 68% | [13]; [17] 16% | [13]; at 50.0 µM 56.4% | [14]; at 1.2 µM 19% | [14]; at 3.7 µM 51%
active: [1]; at 11.0 µM 74% | [1]; at 33.0 µM 91% | [1]; at 100.0 µM 89% | [3]; at 100.0 µM 70% | [4]; at 33.0 µM 96% | [4]; at 100.0 µM 92% | [5]; at 11.0 µM 81% | [5]; at 33.0 µM 97% | [5]; at 50.0 µM 79.7% | [5]; at 100.0 µM 94% | [6]; at 33.0 µM 81% | [6]; at 50.0 µM 73.5% | [6]; at 100.0 µM 85% | [7]; [18] 73% | [7]; at 50.0 µM 74.8% | [8]; at 100.0 µM 73% | [10]; at 11.0 µM 84% | [10]; at 33.0 µM 92% | [10]; [18] 96% | [10]; at 50.0 µM 79.2% | [10]; at 100.0 µM 91% | [11]; at 33.0 µM 91% | [12]; at 33.0 µM 96% | [12]; at 100.0 µM 92% | [13]; [18] 77% | [14]; at 11.0 µM 78% | [14]; at 33.0 µM 95% | [14]; at 100.0 µM 89%

O=C(CC(=O)n1nc(-c2ccccc2)c(N=Nc2ccc(Cl)cc2)c1-c1ccccc1)Nc1cccc(Cl)c1
active: [10]; [18] 78% | [10]; at 50.0 µM 88.7%
inactive: [1]; at 1.2 µM -4% | [1]; at 3.7 µM -1% | [1]; at 11.0 µM 1% | [1]; at 33.0 µM 0% | [1]; at 100.0 µM 0% | [2]; at 1.2 µM -2% | [2]; at 3.7 µM -3% | [2]; at 11.0 µM -5% | [2]; at 33.0 µM -4% | [2]; at 100.0 µM -5% | [3]; at 1.2 µM 1% | [3]; at 3.7 µM 8% | [3]; at 11.0 µM 14% | [3]; at 33.0 µM 26% | [3]; at 100.0 µM 29% | [4]; at 1.2 µM -5% | [4]; at 3.7 µM -5% | [4]; at 11.0 µM -7% | [4]; at 33.0 µM -4% | [4]; at 100.0 µM -6% | [5]; at 1.2 µM -2% | [5]; at 3.7 µM 1% | [5]; [17] 7% | [5]; at 11.0 µM 0% | [5]; at 33.0 µM 2% | [5]; [18] -3% | [5]; at 50.0 µM 48.1% | [5]; at 100.0 µM 2% | [6]; at 1.2 µM -4% | [6]; at 3.7 µM -4% | [6]; [17] -4% | [6]; at 11.0 µM -2% | [6]; at 33.0 µM -3% | [6]; [18] -19% | [6]; at 50.0 µM 46% | [6]; at 100.0 µM -4% | [15]; at 1.2 µM -4% | [15]; at 3.7 µM -3% | [15]; at 11.0 µM -2% | [15]; at 33.0 µM -1% | [15]; at 100.0 µM 1% | [8]; at 1.2 µM -8% | [8]; at 3.7 µM -10% | [8]; at 11.0 µM -10% | [8]; at 33.0 µM -11% | [8]; at 100.0 µM -15% | [9]; [17] 2% | [9]; [18] 15% | [9]; at 50.0 µM 31.6% | [10]; at 1.2 µM 27% | [10]; at 3.7 µM 28% | [10]; [17] 8% | [10]; at 11.0 µM 34% | [10]; at 33.0 µM 45% | [10]; at 100.0 µM 51% | [11]; at 1.2 µM -3% | [11]; at 3.7 µM -3% | [11]; at 11.0 µM -3% | [11]; at 33.0 µM -5% | [11]; at 100.0 µM -5% | [12]; at 1.2 µM -5% | [12]; at 3.7 µM -2% | [12]; at 11.0 µM -2% | [12]; at 33.0 µM -4% | [12]; at 100.0 µM -6% | [16]; at 1.2 µM -4% | [16]; at 3.7 µM -2% | [16]; at 11.0 µM 1% | [16]; at 33.0 µM 0% | [16]; at 100.0 µM 1% | [14]; at 1.2 µM -4% | [14]; at 3.7 µM -4% | [14]; at 11.0 µM -1% | [14]; at 33.0 µM 1% | [14]; at 100.0 µM 0%
